Measured values published in PubChem BioAssay (EPA / NIEHS).
Calls of active or inactive are those of the source. Rule for the calls: active = hit-call score of the fitted dose curve at least 0.9, where 1 is the maximum; inactive = score below 0.9.

target: Hepatocyte nuclear factor 6 (Homo sapiens) (UniProt Q9UBC0); experiment: ATG_HNF6_CIS: Attagene CIS-FACTORIAL HepG2 Assay for human Hepatocyte Nuclear Factor 6 (HNF6) (AID 2282952); conditions: HepG2 Attagene cis-factorial HNF6 reporter transcription; actives raise or lower the signal
Summary of the method: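 Multiplexed mRNA reporter assay in transfected HepG2; 24 h dosing; RT-PCR plus capillary electrophoresis fluorescence; DMSO-referenced bidirectional curve fitting.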

Hepatocyte nuclear factor 6 (Homo sapiens), sequence (Q9UBC0 whole entry, looked up): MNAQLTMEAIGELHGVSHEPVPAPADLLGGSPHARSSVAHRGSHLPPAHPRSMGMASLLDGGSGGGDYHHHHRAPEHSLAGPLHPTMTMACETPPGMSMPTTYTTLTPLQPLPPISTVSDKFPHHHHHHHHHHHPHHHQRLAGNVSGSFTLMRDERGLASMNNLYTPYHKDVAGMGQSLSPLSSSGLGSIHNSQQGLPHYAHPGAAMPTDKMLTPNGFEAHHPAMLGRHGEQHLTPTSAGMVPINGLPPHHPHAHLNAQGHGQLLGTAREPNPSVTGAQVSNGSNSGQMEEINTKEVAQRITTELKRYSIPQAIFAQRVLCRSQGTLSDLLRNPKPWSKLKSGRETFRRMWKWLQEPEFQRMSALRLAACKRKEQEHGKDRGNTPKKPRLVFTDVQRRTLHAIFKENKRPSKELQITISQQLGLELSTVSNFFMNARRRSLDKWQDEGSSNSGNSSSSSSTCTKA

SMILES | outcome
CCCCCCCOC(=O)CCC | inactive
CC(C)(C)c1ccc(N)cc1 | inactive
CC(=O)Nc1nnc(S(N)(=O)=O)s1 | inactive
[Cl][Bi]([Cl])([c]1ccccc1)([c]1ccccc1)[c]1ccccc1 | inactive
CCCCC(CC)COC(=O)c1ccccc1O (configuration not stated) | inactive
CCC(CC)C(=O)O | inactive
CCCCC(CC)COCC1CO1 (configuration not stated) | inactive
CCC(C)OC(=O)c1ccc(O)cc1 (configuration not stated) | inactive
O=C(O)CCCCCCCCCC(=O)O | inactive
COc1ccc(C(Cl)=C(c2ccc(OC)cc2)c2ccc(OC)cc2)cc1 | inactive
C=CC(=O)OCCC(=O)O | inactive
C=C(C)c1cccc(C(C)(C)N=C=O)c1 | inactive

target: Heat shock factor protein 1 (Homo sapiens) (UniProt Q00613); experiment: ATG_HSE_CIS: Attagene CIS-FACTORIAL HepG2 Assay for human Heat Shock Transcription Factor 1 (HSE) (AID 2282953); conditions: HepG2 HSE cis-reporter, Attagene RNA transcription; actives raise or lower the signal
Summary of the method: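 HepG2, transient MRTU transfection, cis-promoter reporters (endogenous TF activity). 24 h compound. RNA → oligo(dT) RT → PCR → 6-FAM primer extension → HpaI cut → CE. Bidirectional fit vs DMSO.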

Heat shock factor protein 1 (Homo sapiens), sequence (Q00613 whole entry, looked up): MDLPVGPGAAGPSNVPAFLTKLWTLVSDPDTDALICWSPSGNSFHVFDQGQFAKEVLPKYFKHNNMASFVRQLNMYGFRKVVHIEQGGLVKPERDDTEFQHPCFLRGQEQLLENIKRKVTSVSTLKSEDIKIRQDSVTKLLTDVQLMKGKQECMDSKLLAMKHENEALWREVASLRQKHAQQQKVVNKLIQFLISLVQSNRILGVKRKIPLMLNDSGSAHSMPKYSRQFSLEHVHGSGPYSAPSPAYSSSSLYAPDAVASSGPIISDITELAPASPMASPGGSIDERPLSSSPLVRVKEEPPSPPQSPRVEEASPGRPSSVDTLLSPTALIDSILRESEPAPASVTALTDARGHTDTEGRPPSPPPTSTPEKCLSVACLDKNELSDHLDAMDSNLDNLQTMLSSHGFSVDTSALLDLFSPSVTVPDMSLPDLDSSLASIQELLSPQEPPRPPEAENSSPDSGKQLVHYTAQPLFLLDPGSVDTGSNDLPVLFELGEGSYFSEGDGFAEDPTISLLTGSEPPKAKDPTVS

SMILES | outcome | AC50
O=C1CCC(=O)N1Cl | inactive | 
OC1CCCCCCCCCCC1 | inactive | 
COC(=O)c1cc(Cl)ccc1[N+](=O)[O-] | inactive | 
c1ccc2c(c1)ccc1ncccc12 | inactive | 
O=C(Nc1ccccc1SSc1ccccc1NC(=O)c1ccccc1)c1ccccc1 |  | 47.1 µM (active)
Cc1cccc(OCCOc2cccc(C)c2)c1 | inactive | 
c1ccc(CNCc2ccccc2)cc1 | inactive | 
CC(C)CCCCCOC(=O)CCS | inactive | 
O=c1[nH]c(=O)c2[nH]c(=O)[nH]c2[nH]1 | inactive | 
O=C(OCC1CCC2OC2C1)C1CCC2OC2C1 (configuration not stated) | inactive | 
C=CC(=O)OCCOC(=O)C=C | inactive | 
O=c1[nH]nc(-c2ccc([N+](=O)[O-])o2)o1 | inactive | 
CCOC(=O)CC(C(C)=O)C(C)=O | inactive | 
O=C1CCCN1CCO | inactive | 
CCCCCCCCC(=O)OCC | inactive | 
CC(C)C1=CC2=CC[C@@H]3[C@](C)(CCC[C@@]3(C)C(=O)O)[C@H]2CC1 |  | 145 µM (active)
O=C1CCCCCCCCCCC(=O)OCCO1 | inactive | 
CCCCCCCCCCCCCCCCCC#N | inactive | 
CC(=O)Nc1ccc2c(c1)Cc1cc(NC(C)=O)ccc1-2 | inactive | 
CCCCCCCCCCCCCOP(=O)(O)O | inactive | 

SMILES | outcome | AC50
CC(C)(C)C1CCCCC1=O (configuration not stated) | inactive | 
SCCc1cnccn1 | inactive | 
COc1ccc(NC(C)=O)cc1N | inactive | 
CCC(CO)CO | inactive | 
COc1c2ccoc2cc2oc(=O)ccc12 | inactive | 
O=C(Nc1ccccc1)c1ccccc1O | inactive | 
C=C[Si](OC(C)=O)(OC(C)=O)OC(C)=O | inactive | 
Cc1ccc2c(c1)C(=O)c1ccccc1C2=O | inactive | 
CCCCCCCOC(=O)CCC | inactive | 
CC(C)(C)c1ccc(N)cc1 | inactive | 
CC(=O)Nc1nnc(S(N)(=O)=O)s1 | inactive | 
[Cl][Bi]([Cl])([c]1ccccc1)([c]1ccccc1)[c]1ccccc1 |  | 5.52 µM (active)
CCCCC(CC)COC(=O)c1ccccc1O (configuration not stated) | inactive | 
CCC(CC)C(=O)O | inactive | 
CCCCC(CC)COCC1CO1 (configuration not stated) | inactive | 
CCC(C)OC(=O)c1ccc(O)cc1 (configuration not stated) | inactive | 
O=C(O)CCCCCCCCCC(=O)O | inactive | 
COc1ccc(C(Cl)=C(c2ccc(OC)cc2)c2ccc(OC)cc2)cc1 | inactive | 
C=CC(=O)OCCC(=O)O | inactive | 
C=C(C)c1cccc(C(C)(C)N=C=O)c1 | inactive | 
